{
  "source": "the supplement of paper PMC9844399",
  "note": "Counter-ions that a name gives are not always drawn.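 Note: High-content confocal imaging of branched-DNA amplified FISH in 384-well plates, Hoechst-defined nuclei, score is well value minus plate DMSO median over DMSO robust SD, four wells per compound.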",
  "data": [
    {"test_system": "HeLa", "assay": "MALAT1 nuclear FISH intensity, robust Z-score vs DMSO; higher = more nuclear MALAT1 lncRNA, active = -3 or less", "details": "10 µM; 6 h", "values": [
      {"smiles": "CN1[C@@H]2C[C@@H](OC(=O)[C@H](CO)c3ccccc3)C[C@H]1[C@@H]1O[C@@H]12", "MALAT1 nuclear FISH intensity": "-0.891 (inactive)"},
      {"smiles": "CN1[C@@H]2CC[C@H]1C[C@@H](OC(=O)C(CO)c1ccccc1)C2", "note": "(stereo partly specified) [Atropine]", "MALAT1 nuclear FISH intensity": "-0.341 (inactive)"},
      {"smiles": "COc1cc2c(c3oc(=O)c4c(c13)CCOC4=O)[C@@H]1C=CO[C@@H]1O2", "note": "[Aflatoxin G1]", "MALAT1 nuclear FISH intensity": "0.611 (inactive)"},
      {"smiles": "O=C(NCCN1CCC2(CC1)C(=O)NCN2c1cccc(F)c1)c1ccc2ccccc2c1", "MALAT1 nuclear FISH intensity": "-1.49 (inactive)"},
      {"smiles": "CN1C(=O)CC(=O)N(c2ccccc2)c2cc(Cl)ccc21", "note": "[Clobazam]", "MALAT1 nuclear FISH intensity": "-0.175 (inactive)"},
      {"smiles": "CC(C)n1cc2c3c(cccc31)C1C[C@@H](C(=O)N[C@H]3CCC[C@H]3O)CN(C)[C@@H]1C2", "note": "(stereo partly specified)", "MALAT1 nuclear FISH intensity": "-0.281 (inactive)"},
      {"smiles": "CC[C@@]1([C@@H]2O[C@@H]([C@H]3O[C@@](O)(CO)[C@H](C)C[C@@H]3C)C[C@@H]2C)CC[C@H]([C@]2(C)CC[C@]3(C[C@H](O)[C@@H](C)[C@@H]([C@@H](C)[C@@H](OC)[C@H](C)C(=O)O)O3)O2)O1", "note": "[Monensin sodium salt]", "MALAT1 nuclear FISH intensity": "0.871 (inactive)"},
      {"smiles": "CCCCCCCCCCCCCCCC(=O)OCC(COP(=O)([O-])OCC[N+](C)(C)C)OC(C)=O", "note": "(stereo unspecified)", "MALAT1 nuclear FISH intensity": "-0.455 (inactive)"},
      {"smiles": "COc1cccc2c1cc([N+](=O)[O-])c1c(C(=O)O)cc3c(c12)OCO3", "note": "[Aristolochic acid]", "MALAT1 nuclear FISH intensity": "-1.95 (inactive)"},
      {"smiles": "CCCCC/C=C\\CC1OC1CCCCCCCC(=O)O", "note": "(stereo unspecified) [Leukotoxin A (9,10-EODE)]", "MALAT1 nuclear FISH intensity": "-0.766 (inactive)"},
      {"smiles": "c1ccc2c(c1)[I+]c1ccccc1-2", "note": "[Diphenyleneiodonium chloride]", "MALAT1 nuclear FISH intensity": "-2.94 (inactive)"}
    ]}
  ]
}
